Over roughly 25,000 sequences, “ln(normalized median fluorescence intensity)” has its median near 6.7; the highest 2% begin near 10. The sample as a whole holds a higher share of the highest values than the screen did.
tested on: PfHDP1 homeodomain (GST-tagged); assay: gcPBM binding intensity (ln(normalized median fluorescence intensity)); higher = stronger DNA binding
Procedure, shortened: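 Plasmodium falciparum DNA-binding domains carrying a GST tag were expressed in E. coli and applied for 1 h, at about 25 μg on average, to an Agilent 4 × 180k array. The array held primer-extended double-stranded 36-bp intergenic genomic probes together with negative controls, and binding took place in 1× PBS with 1% milk, 0.2 mg/ml BSA, 0.5% salmon testes DNA and 0.03% Triton X-100. An Alexa488 anti-GST antibody detected bound protein, and the array was scanned at 488 nm. Binding intensity is taken as the highest Masliner-normalised natural-log median intensity across replicate spots of either probe orientation.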

Row | Sequence | gcPBM binding intensity (ln)
1 | TATGTATATATATTAACACACAAAAAAAAAAAAAAA [CACACA_site1812] | 6.2
2 | ATTATGCACCAACACACACACACACTCCTAAAAAAT [CACACA_site8822] | 11.7
3 | AAGGAGAAATATTGCACACGTGCAAAATGGTATGAG [CACACA_site259] | 10.8
4 | TTTTTGTTACCTATTGTGCACTTCATATAAATTAAA | 10.9
5 | TTATTTACATCAAGTACATGCAGTAAAAAAAAAAAA [TGCATGCA_site351] | 6.41
6 | TATATATATATATATATATATATATATATAATATTA [XGTACX_negctrl_site558] | 9.37
7 | AATATTATTATTATTACACACACAATTATATTTACC [CACACA_site8061] | 6.61
8 | TTTAAAATGGGACTTTGAAAAAAAAAAAAAAAAACA [TGCATGCA_negctrl_site111] | 6.1
9 | CATGCTTATATGTGCACACACAAAAGAAAAGAAAAA [CACACA_site1655] | 11
10 | ACACATACACATTAGGTGCACATAATTCAATATTAC [GTGCAC_site9862] | 10.6
11 | AACTGTACAATTTTTGTGCACAATAATTATTAATAT [GTGCAC_site9462] | 11
12 | AAAATTAAAAATAACACACACATATATATATTTATA [CACACA_site2776] | 6.54
13 | TATATGTAATATTATACATGCATACATAATATATAT [TGCATGCA_site558] | 6.52
14 | TATATATATATATATATATATATGTATGTGCATTTA [TGCATGCA_negctrl_site53] | 11.2
15 | TAGAAATATATTTATTGTACATTGTATATATTATAT [XGTACX_site7584] | 6.26
16 | CGTATGTGCGGACATGCATGCAATATACAAGAAAAA [TGCATGCA_site145] | 7.01
17 | TAATATATGTATTGCACACCTATAACCATTATTTCT [CACACA_site1498] | 10.5
18 | AATTTTTTATATGTCACACATTTGTTATTATTATTA [CACACA_site4197] | 6.51
19 | AACGTTCAATTTAAATGTACAAATGTATTTAAATAT [XGTACX_site315] | 6.38
20 | TTTAAAAAATTATATTCACACACATACACATATATA [CACACA_site8076] | 6.95
21 | TTCTTTTTTTTTAAAACAAACAAACAAACAAACAAA [CACACA_negctrl_site832] | 6.6
22 | ATATTAAAGCCTTTTTGTACATATAAATAAACATAG [XGTACX_site4667] | 6.66
23 | TATATATATATATATTTTTTTTTTTTATGCACATGG [CACACA_negctrl_site1573] | 10.1

Row | Sequence | gcPBM binding intensity (ln)
24 | AAAAAAAAAAAAAGCACACACACATATGTGTATATA [CACACA_site8225] | 6.86
25 | AGAATTAAAAACAGTTGTACAAAAAGTTGTATAAAT [XGTACX_site411] | 7.41
26 | TTTTTAAAAAATAAGAAAAAATAAATATATTACAAA [XGTACX_negctrl_site191] | 6.58
27 | GTGGACGAAATAGTTGTAAATTTATGTGCAAACCTC [XGTACX_negctrl_site564] | 11.2
28 | TCTAGGAAAAATTATAGTACACAAAAATATATATAT [XGTACX_site4136] | 7.95
29 | TGTATTAAATTTTGAACACACAAAATAAAACATATA [CACACA_site1672] | 6.54
30 | TGTAATAATTATTGCACGCACACAAAAACCTATAGA [CACACA_site2932] | 10.2
31 | ACTTTTTTGAACAACGTGCACGTATTCATAACAAAA | 10.6
32 | AAAAGTACAATATATATGTATGTGTATAGAATGGTT [TGCATGCA_negctrl_site76] | 7.28
33 | AATTATATTTAGTATATGCACACTTTATGTTTGTTA [CACACA_site2025] | 9.36
34 | AATATTTATTTTTTTGCACACATATTTTACATTTTA [CACACA_site3182] | 10.3
35 | GTACACTAATTATGTGCACACAAATTAAAGGTCTAC [CACACA_site146] | 11
36 | GTGTATTTGGTGCGCACACACATGCAAAAAGAAATA [CACACA_site4768] | 9.15
37 | ATACCATATAATTATGTGAGAAAATATAATATTCAT [CACACA_negctrl_site310] | 6.55
38 | AAACAAATGTATATGTGTACTTATTTTTTTGTATGT [XGTACX_site7134] | 6.17
39 | TGCACAAAATTATGCACACACCTAAAATTAATTTTT [CACACA_site5596] | 10.8
40 | TACACATAATATAATGCATGTGTGATGTATGTTTAA [TGCATGCA_site697] | 6.56
41 | TTATATATATATAATACACACATAATAATATATTTA [CACACA_site3038] | 6.67
42 | TTTCACATATATATGGTGCATATTTTATGTGTAAAT [GTGCAC_site9937] | 9.91
43 | ATTTTTGTAATTATTTGTACACATTTATTTATGTGT [XGTACX_site1864] | 6.76
44 | GCTAAAAGTATATGCACACACATATAGATGCACATA [CACACA_site6868] | 10.7
45 | TAGAAATATATAAATTGTACATGTTTGTATAATATA [XGTACX_site2097] | 6.44

From the supplement of paper PMC11417369
